From ChEMBL document CHEMBL3988442, “University of Dundee, Small-Polar-MMV Screening Library” (2021)
Screen size: about 67,000 compounds; about 300 (0.45%) showed an effect of 50% or more. The sample as a whole holds a higher share of strong results than the screen did.

Molecular target: Polyketide synthase Pks13 (Mycobacterium tuberculosis (strain ATCC 25618 / H37Rv)) (UniProt I6X8D2)
Assay: Mycobacterium tuberculosis Polyketide synthase 13 Thioesterase (PKS13)
Assay type: functional
Set-up: scale not given: in the data most compounds retested in dose-response had high values
Conditions: 30 µM

Chain of Polyketide synthase Pks13 (Mycobacterium tuberculosis (strain ATCC 25618 / H37Rv)) (I6X8D2 whole entry): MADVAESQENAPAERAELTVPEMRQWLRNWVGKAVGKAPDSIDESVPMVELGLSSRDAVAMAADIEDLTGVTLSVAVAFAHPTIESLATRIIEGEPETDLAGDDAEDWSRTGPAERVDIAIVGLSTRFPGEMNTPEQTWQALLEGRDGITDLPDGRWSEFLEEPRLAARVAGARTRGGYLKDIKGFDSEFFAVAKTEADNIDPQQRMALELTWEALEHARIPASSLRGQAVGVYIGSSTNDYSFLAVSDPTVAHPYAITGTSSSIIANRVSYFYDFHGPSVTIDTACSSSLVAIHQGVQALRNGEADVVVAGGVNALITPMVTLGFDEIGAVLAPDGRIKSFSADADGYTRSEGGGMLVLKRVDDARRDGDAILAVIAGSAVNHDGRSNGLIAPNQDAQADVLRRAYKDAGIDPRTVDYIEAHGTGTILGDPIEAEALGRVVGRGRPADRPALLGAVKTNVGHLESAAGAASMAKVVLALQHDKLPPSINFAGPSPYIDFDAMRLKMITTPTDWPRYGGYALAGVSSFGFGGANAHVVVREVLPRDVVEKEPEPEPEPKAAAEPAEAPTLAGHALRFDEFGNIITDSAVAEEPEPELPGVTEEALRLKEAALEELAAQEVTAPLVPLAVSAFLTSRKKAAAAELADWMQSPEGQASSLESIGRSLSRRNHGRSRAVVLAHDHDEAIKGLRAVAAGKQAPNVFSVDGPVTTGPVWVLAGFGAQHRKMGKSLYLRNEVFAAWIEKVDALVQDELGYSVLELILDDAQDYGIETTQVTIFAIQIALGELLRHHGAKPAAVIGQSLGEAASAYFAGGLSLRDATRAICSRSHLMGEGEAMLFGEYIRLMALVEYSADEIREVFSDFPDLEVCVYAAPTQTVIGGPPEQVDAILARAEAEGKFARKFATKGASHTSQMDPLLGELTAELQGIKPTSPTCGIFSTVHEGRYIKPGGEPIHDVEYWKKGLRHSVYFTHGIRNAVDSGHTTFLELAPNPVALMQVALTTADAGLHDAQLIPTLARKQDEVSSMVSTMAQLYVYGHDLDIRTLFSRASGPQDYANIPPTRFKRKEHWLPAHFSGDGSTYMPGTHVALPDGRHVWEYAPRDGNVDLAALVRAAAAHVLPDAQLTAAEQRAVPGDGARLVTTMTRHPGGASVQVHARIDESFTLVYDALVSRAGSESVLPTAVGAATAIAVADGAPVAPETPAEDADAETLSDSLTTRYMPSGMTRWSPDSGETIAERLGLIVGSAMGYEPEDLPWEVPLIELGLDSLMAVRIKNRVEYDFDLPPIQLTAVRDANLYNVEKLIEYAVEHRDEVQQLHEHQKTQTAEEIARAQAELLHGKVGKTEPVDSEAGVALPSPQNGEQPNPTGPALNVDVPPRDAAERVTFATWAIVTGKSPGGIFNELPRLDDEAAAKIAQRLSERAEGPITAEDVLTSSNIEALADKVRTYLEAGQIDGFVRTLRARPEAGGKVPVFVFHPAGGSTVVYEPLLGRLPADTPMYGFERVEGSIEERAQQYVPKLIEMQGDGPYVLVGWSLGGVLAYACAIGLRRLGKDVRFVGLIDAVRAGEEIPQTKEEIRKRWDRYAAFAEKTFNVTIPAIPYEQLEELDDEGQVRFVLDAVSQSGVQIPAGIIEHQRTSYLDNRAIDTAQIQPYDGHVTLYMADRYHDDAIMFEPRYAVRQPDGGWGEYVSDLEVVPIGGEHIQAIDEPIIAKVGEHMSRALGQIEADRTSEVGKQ

Compound | Percent Effect [%]
O=C1[C@H]2CC[C@H](CN(c3ncnc4ccsc34)C2)N1CC1CC1 | 90.8
Cc1cc(C)n(-c2cncc(NCCC(=O)NC(C)C)n2)n1 | 62.4
CC(=O)c1ccc(Nc2nc(N)nc3c2nc(C)n3C)cc1 | 2.22
CS(=O)(=O)N1C[C@@H]2CC[C@H](C1)N(CCC(=O)NCc1ccco1)C2 | -13.4
COc1ncccc1CN1C[C@@H]2COC[C@]2(CNS(C)(=O)=O)C1 | 1.01
CN(Cc1noc(C(C)(C)C)n1)Cc1ccccc1N1CCCCC1 | 1.5
COCCN1CC[C@H]2CN(c3cc(OC)ncn3)C[C@@H]2C1=O | 25.2
Cc1cc(C(=O)N2C[C@H]3CC[C@@H]2CN(C(=O)c2ccncc2)C3)cs1 | -6.64
O=C(Nc1nc2c(s1)CN(S(=O)(=O)C1CC1)CC2)c1c(F)cccc1F | -2.3
c1ccc(CCCN2CC[C@H](c3nnc(-c4ccccc4)o3)C2)cc1 | 96.4
Cc1nnc(N2C[C@@H]3CCCO[C@@H]3[C@H](N(C)C)C2)s1 | 26.3
Cc1nccn1CC1CCCN1CCCc1nc(-c2cccs2)no1 (stereo not drawn) | -4.96
O=C1N(CC2CC2)CCC12CCN(c1ncccn1)CC2 | 2.59
CC(=O)N1CC[C@H]2N(C)CC[C@@]2(C(=O)Nc2cccnc2)CC1 | -11.6
Cc1ccc(N2CC[C@H]3O[C@H](C(=O)NCc4ccco4)CC[C@H]32)nn1 | -3.57
COc1cccc(N2CCN(CC(O)c3ccc(C)cc3)CC2)c1 (stereo not drawn) | -26.6
O=C1N(C2CCCCC2)C[C@H]2CN(C3CCC3)CCN12 | 5.32
Cc1cc(C(=O)NCc2cc(C)oc2C)no1 | 59.4
Clc1cccc(-c2noc(CCN3CCN(c4ccncc4)CC3)n2)c1 | -57.2
CCN1CCc2cc(C(=O)N(C)C)c(NCC3CC3)nc2CC1 | -12.5
CC(C)CCN1CCc2cc(C(=O)N(C)C)c(NCC3CC3)nc2CC1 | -8.68
Cc1noc(C)c1CN1C[C@@H]2CCCO[C@@H]2[C@H](Nc2ccccn2)C1 | -22.7

Compound | Percent Effect [%]
COCCNC(=O)C[C@@H]1COC[C@H]2CN(Cc3cccnc3)C[C@@H]12 | 7.6
Cn1nc(C2CCCN(Cc3cccs3)C2)c2nccnc21 (stereo not drawn) | 13
CCC1(C)Cc2ccccc2-c2nc(NCCO)nc(O)c21 (stereo not drawn) | 55.8
O=C(NC1CC1)[C@H]1C[C@H]2OCC[C@H]2N(Cc2cccnc2)C1 | 1.16
CC(=O)NCCNC(=O)c1cnc(-c2ccc(C)cc2C)s1 | 10.8
CC(C)CN1C[C@@H]2C(=O)N(C)C3(CCN(C(=O)C(C)C)CC3)[C@@H]2C1 | -25.7
O=C1C[C@H]2[C@H](CCN2C(=O)c2cc[nH]n2)N1Cc1cccnc1 | -24.8
CN(C)C[C@H]1C[C@@H](CO)CN(C(=O)c2cc(=O)[nH]c3cc(F)ccc23)C1 | -20
OCC1(CCOc2ccccc2)CCN(c2ccc(Cl)cn2)CC1 | 43.4
COc1cccc(CNC[C@@]2(COc3cccnc3)C[C@@H](O)[C@@H](O)C2)c1 | 3.65
CC(C)c1cc(C(F)(F)F)n2nc(CCC(=O)O)nc2n1 | 5.23
COc1ccccc1-c1nc(C(=O)N(C)C)n2ccncc12 | 11.7
COCCn1c2c(ccc1=O)CCN(Cc1ccoc1)CC2 | 19
O=C(c1ccccc1)N1C[C@@H]2CC[C@H](C1)N(S(=O)(=O)c1cccnc1)C2 | -34.5
Cn1ccnc1CN1CCN(Cc2ccncc2)[C@@H]2CS(=O)(=O)C[C@@H]21 | -14
CNC(=O)CN([C@H]1C[C@H]2CCOC[C@H]2C1)S(=O)(=O)c1ccccc1 | -2.79
CCN(CC)C(=O)c1cc(C2CCCN2C)ccn1 (stereo not drawn) | 88.5
Cc1nc(-c2ccc(Cl)s2)sc1C(=O)NC(C)(C)C(N)=O | 59.7
Cc1noc(C)c1CN1C[C@@H]2COC[C@@H](C(=O)N3CCCCO3)[C@@H]2C1 | 6.29
CC(C)CN1C(=O)CO[C@@H]2CN(C(=O)C3CCOC3)C[C@H]21 (stereo partly drawn) | 12.2
Cc1csc2ncc(-c3ccnc(N4CCC[C@@H]4CO)n3)c(=O)n12 | 27.3
NC(=O)N1CCCC(C(=O)N2CCN(c3nsc4ccccc34)CC2)C1 (stereo not drawn) | -37.1

Compound | Percent Effect [%]
CN1C(=O)[C@H]2CC[C@@H]1CN(c1ncnc3ccsc13)C2 | 38.1
O=C(N[C@H]1CN[C@H]2CCCO[C@H]21)c1ccno1 | -17
Cc1ccc(N2C[C@@H]3OCCN(CC4CC4)[C@@H]3C2)nn1 | 0.27
N#Cc1cccc(N2CCC3(CC2)Nc2ccccc2NC3=O)n1 | -22.8
CC(CNS(=O)(=O)CCCC#N)c1ccsc1 (stereo not drawn) | -31.9
Cc1noc(C)c1CN1C(=O)[C@H]2CC[C@@H]1CN(Cc1nccs1)C2 | -22.4
O=C(c1cccnc1)N1CCN2C(=O)N(Cc3ccc(F)cc3)C[C@H]2C1 | 2.86
CCN1CCN(S(=O)(=O)N2CCCC2)[C@H]2CS(=O)(=O)C[C@H]21 | -23.5
c1ccc2oc(CCCN3CCCC3Cn3cncn3)nc2c1 (stereo not drawn) | -10.8
Cc1nnsc1CN1C[C@H]2CC[C@@H]1CN(Cc1ccccn1)C2 | 2.49
Cc1cccc(-n2nnnc2C(C)(C)Nc2ccccc2C)c1 | 71.2
Cc1cccc(CN2C[C@@H]3CN(C(=O)C4CCOC4)C[C@@H]3C2=O)c1 (stereo partly drawn) | -8.77
O=C1CO[C@H]2CN(C3CCOCC3)C[C@H]2N1Cc1ccncc1 | -35.6
Cn1ccc(C(=O)NCc2cccc(NC(=O)C3CCC3)c2)cc1=O | 107
COCCS(=O)(=O)NCC(C)c1cccc(C)c1 (stereo not drawn) | -20.8
CCOC1CC2(CCN(C(=O)Cc3ccccn3)CC2)C1 | 58.6
O=C1[C@@H]2CCN(CC3CC3)C[C@@H]2OCCN1c1ccsc1 | 2.34
CC(=O)N1CC[C@H]2OCC[C@@H](C(=O)Nc3cccnc3C)[C@H]2C1 | 5.14
Cc1cc(OCc2cccc(F)c2)ccc1NC(=O)C(C)NC(N)=O (stereo not drawn) | -1.33
O=C1[C@H]2CN(c3ncccn3)C[C@H]2CN1Cc1ccncc1 | -2.04
COc1cc(N2C[C@@H]3COC[C@]3(COCc3ccncc3)C2)ncn1 | -5.91
CN(C)c1nccc(-c2cnc(N(C)C)[nH]c2=O)n1 | 16.6

Compound | Percent Effect [%]
CS(=O)(=O)c1ccc(-c2cc(C3CC3)c(C#N)c(N)n2)cc1 | 62.7
CC(=O)N1CCCC1c1ccc(-c2c(C)noc2C)cn1 (stereo not drawn) | -29.1
Cc1ccc(-c2cc(C(=O)NCCCc3csc(N)n3)[nH]n2)s1 | 57.8
Cc1nn(C)c(C)c1-c1cc(-c2cc(CC(=O)O)cs2)nc(N)c1C#N | 47.9
CCc1nc(C2CCCN2C(=O)c2nc(C)n3ccccc23)no1 (stereo not drawn) | 75.3
CC(=O)c1ccc(N2CCCC(CO)(CCOc3ccccc3)C2)nc1 (stereo not drawn) | 15.6
Cn1nc(C2CCNC2)c2c(C(=O)NCC(F)(F)F)cc(C3CC3)nc21 (stereo not drawn) | -7.7
COc1cccc(CN2CCC3(CC2)CCN(c2ncc(C)cn2)C3)c1 | -24.2
CCc1nc2n(n1)CC(NCc1ncc(-c3ccccc3)o1)CC2 (stereo not drawn) | 108
Cc1noc(C)c1CN1CC[C@H]2C[C@H](c3ccncn3)O[C@@H]2C1 | -14.6
COCCN1C(=O)CC[C@@H]2[C@@H]1CCN2Cc1c(C)noc1C | 2.01
O=C(c1cccnc1)N1CCc2ncnc(N3CCOCC3)c2CC1 | -1.96
Cc1noc(C)c1CN1C(=O)[C@H]2CC[C@@H]1CN(Cc1cccnc1N)C2 | -20
Cn1cc(-c2ccnc(NCC3CC3)n2)cn1 | -14.8
Cc1cccc(OC2CCN(c3ccc(C#N)cn3)CC2)n1 | 22.3
CCOc1ccc(NS(=O)(=O)c2cc(C)c(C(=O)O)s2)cc1F | -32.1
CC(C)(C)OCCN1CCCC1c1nc(Cc2ccc(F)cc2)no1 (stereo not drawn) | 74.9
CCOC(=O)[C@]12CCCN(Cc3nccs3)C[C@H]1CN(CC(C)C)C2 | -5.86
Cc1cc(C)c2cc(CNC3CCCCC3)c3nn(C)c(=O)n3c2c1 | 10.2
CC(C)N1C(=O)CO[C@H]2CCN(C(=O)c3ccc4c(c3)CCC4)CC[C@@H]21 | 13
O=C(c1ccccc1)C1CCN(c2cncc(-n3cccn3)n2)CC1 | 75.5
CN(C)C(=O)c1cc2c(nc1NCC1CC1)CCNCC2 | -20.1

Compound | Percent Effect [%]
CC(C)N(CC(N)=O)C(=O)c1cnc(-c2ccc3c(c2)OCO3)s1 | 71.9
CCNc1nc(-c2cccnc2)c(-c2ccnc(NCCO)n2)s1 | 37.6
CCS(=O)(=O)N1C[C@@H]2CN(Cc3ccco3)CCO[C@@H]2C1 | -0.26
COCC(=O)N1CC[C@H]2C[C@H](c3nnc(C4CC4)o3)O[C@@H]2C1 | -6.34
O=C(c1ncccn1)N1C[C@@H]2COC[C@]2(COCc2cccnc2)C1 | -13.2
CCCN1CCCC1c1nc(Cc2ccc(F)cc2)no1 (stereo not drawn) | -12.9
Cc1nc2cc(C3CCCCN3C(=O)C3CC3)nn2c(O)c1C (stereo not drawn) | 9.02
Cc1ccc(N2CCO[C@H]3CN(Cc4cc(C)on4)CC[C@H]3C2=O)cn1 | -3.21
Cc1noc([C@@H]2C[C@H]3OCC[C@H]3N(S(C)(=O)=O)C2)n1 | -22.1
Cc1nn(C)c2c(=O)n(CC(=O)NC3CCCCC3)ccc12 | -9.58
CCOC(=O)CNC(=O)NCc1cc(C)n(-c2ccc(OC)cc2)c1C | 10.9
CN(C)C(=O)c1cnc(-c2ccc3c(c2)OCO3)s1 | 70.4
CCOCC1CN(C(=O)c2cccs2)Cc2cnn(CC3CC3)c21 (stereo not drawn) | 80.6
O=C1CN([C@@H]2CC[C@@H](NS(=O)(=O)c3ccccc3)[C@H]2O)CCN1 | 0.207
Cc1nnc([C@H]2CC[C@@H]3[C@@H](CCN3CC3CCOCC3)O2)o1 | -25.5
O=C(CC1CC1)N1C[C@H]2CCN[C@H]2C1 | 1.79
CCC(=O)N1CCCCC[C@@H]2[C@@H]1[C@H](c1cccc(F)c1)CN2C | -27
Cc1ccc(N2CCCC3(COCCN(c4nccs4)C3)C2)nn1 (stereo not drawn) | -10.9
Cc1cc(C)n(-c2cncc(NCCNS(C)(=O)=O)n2)n1 | 59.2
O=c1[nH]c(NCCO)nc2c1C1(CCCC1)Cc1ccccc1-2 | 12.1
